Experimental data: PubChem BioAssay (EPA / NIEHS)
The source made the active and inactive calls. How the source made its calls: active means hit-call score of the fitted dose curve at least 0.9, where 1 is the maximum; inactive means score below 0.9.

Assays:
Conditions in all cases: mRNA level, 48 h; actives raise or lower the signal
[1] = read-out: CYP2C9 (gene 1559); experiment: LTEA_HepaRG_CYP2C9: Life Technologies and Expression Analysis (LTEA) Assay for CYP2C9 using HepaRG (AID 2283484)
In short: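 Cells plated 48 h, switched to serum-free induction medium, then treated in duplicate for 48 h at eight concentrations (max 100 uM, 0.5% DMSO). RNA then analysed by qRT-PCR for CYP2C9; curves fitted in both directions relative to DMSO.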

[2] = read-out: CYP2E1 (gene 1571); experiment: LTEA_HepaRG_CYP2E1: Life Technologies and Expression Analysis (LTEA) Assay for CYP2E1 using HepaRG (AID 2283485)
In short: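 HepaRG cells in serum-free induction medium exposed 48 h to test chemicals, 8 half-log concentrations up to 100 uM in 0.5% DMSO, duplicate. CYP2E1 mRNA by qRT-PCR, normalized to ACTB, GAPDH, POLR2A; bidirectional fit versus DMSO.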

[3] = read-out: CYP4A11 (gene 1579); experiment: LTEA_HepaRG_CYP4A11: Life Technologies and Expression Analysis (LTEA) Assay for CYP4A11 using HepaRG (AID 2283486)
In short: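 Human hepatic HepaRG cultures receive duplicate 48 h exposures across a concentration-response series topping at 100 uM. Expression changes in CYP4A11 are measured by qRT-PCR relative to DMSO controls.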

[4] = read-out: Cytochrome P450 3A4 (Homo sapiens) (UniProt P08684); experiment: LTEA_HepaRG_CYP3A4: Life Technologies and Expression Analysis (LTEA) Assay for CYP3A4 using HepaRG (AID 2283487)
In short: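 Differentiated HepaRG cells, plated 48 h, then dosed 48 h in serum-free induction medium with 0.5% DMSO, 8 half-log concentrations up to 100 uM, duplicate. CYP3A4 mRNA by qRT-PCR, normalized to ACTB/GAPDH/POLR2A; bidirectional fit versus DMSO.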

[5] = read-out: DNA damage-inducible transcript 3 (DDIT3), DDIT3 (gene 1649); experiment: LTEA_HepaRG_DDIT3: Life Technologies and Expression Analysis (LTEA) Assay for DNA damage-inducible transcript 3 (DDIT3) using HepaRG (AID 2283488)
In short: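 Differentiated human HepaRG cells in serum-free induction medium were exposed in duplicate for 48 h to 8 concentrations (top 100 uM, half-log steps, 0.5% DMSO). DDIT3 mRNA measured by TaqMan qRT-PCR, normalized to ACTB/GAPDH/POLR2A; bidirectional fit versus DMSO.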

[6] = read-out: Pro-epidermal growth factor (Homo sapiens) (UniProt P01133); experiment: LTEA_HepaRG_EGF: Life Technologies and Expression Analysis (LTEA) Assay for Epidermal growth factor (EGF) using HepaRG (AID 2283489)
In short: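 Concentration-response mRNA assay: HepaRG cells dosed 48 h (max 100 uM, 0.5% DMSO), EGF measured by qRT-PCR and normalized to ACTB/GAPDH/POLR2A.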

[7] = read-out: Early growth response protein 1 (EGR1) transcription factor, EGR1 (gene 1958); experiment: LTEA_HepaRG_EGR1: Life Technologies and Expression Analysis (LTEA) Assay for Early growth response protein 1 (EGR1) transcription factor using HepaRG (AID 2283490)
In short: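 Read-out is EGR1 mRNA level by qRT-PCR, normalized to three housekeeping genes and analysed for gain or loss of signal against 0.5% DMSO. Source cells: human HepaRG, treated 48 h at up to 100 uM in half-log dilutions.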

[8] = read-out: Ezrin (EZR), EZR (gene 7430); experiment: LTEA_HepaRG_EZR: Life Technologies and Expression Analysis (LTEA) Assay for Ezrin (EZR) using HepaRG (AID 2283491)
In short: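 EZR transcript levels came from Fluidigm qRT-PCR and were normalized to three housekeeping genes after 48 h chemical exposure of HepaRG cells. Dosing used an 8-point half-log series with a 100 uM top concentration in 0.5% DMSO, tested in duplicate; both directions were fitted versus vehicle.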

[9] = read-out: Cytochrome P450 3A7 (Homo sapiens) (UniProt P24462); experiment: LTEA_HepaRG_CYP3A7: Life Technologies and Expression Analysis (LTEA) Assay for CYP3A7 using HepaRG (AID 2283492)
In short: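 qRT-PCR of CYP3A7 in HepaRG lysates after 48 h treatment; concentration-response (8 points, max 100 uM) analysed bidirectionally relative to 0.5% DMSO controls.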

[10] = read-out: CYP3A5 (gene 1577); experiment: LTEA_HepaRG_CYP3A5: Life Technologies and Expression Analysis (LTEA) Assay for CYP3A5 using HepaRG (AID 2283493)
In short: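 Differentiated HepaRG cells in serum-free induction medium were dosed 48 h with test chemicals (8-point half-log series, top 100 uM, 0.5% DMSO, duplicate). CYP3A5 mRNA measured by qRT-PCR, normalized to ACTB, GAPDH, POLR2A; bidirectional fit versus DMSO.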

[11] = read-out: Fatty Acid-Binding Protein 1 (FABP1), FABP1 (gene 2168); experiment: LTEA_HepaRG_FABP1: Life Technologies and Expression Analysis (LTEA) Assay for Fatty Acid-Binding Protein 1 (FABP1) using HepaRG (AID 2283494)
In short: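 HepaRG, 48 h post-plating switched to serum-free induction medium, then dosed 48 h (duplicate, 8 pts, ≤100 uM, 0.5% DMSO). RNA → Fluidigm TaqMan qRT-PCR, FABP1 normed to ACTB/GAPDH/POLR2A. Bidirectional curve fit vs DMSO.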

[12] = read-out: Cytochrome P450 4A22 (Homo sapiens) (UniProt Q5TCH4); experiment: LTEA_HepaRG_CYP4A22: Life Technologies and Expression Analysis (LTEA) Assay for Cytochrome P450 4A22 (CYP4A22) using HepaRG (AID 2283495)
In short: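 Concentration-response (8 points, max 100 uM, 0.5% DMSO) in human HepaRG liver cells after 48 h exposure. CYP4A22 mRNA by TaqMan qRT-PCR with housekeeping-gene normalization.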

[13] = read-out: Cytochrome P450 7A1 (Homo sapiens) (UniProt P22680); experiment: LTEA_HepaRG_CYP7A1: Life Technologies and Expression Analysis (LTEA) Assay for Cytochrome P450 7A1 (CYP7A1) using HepaRG (AID 2283496)
In short: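 Gene expression endpoint in human HepaRG liver cells treated for 48 h with test chemicals (up to 100 uM, 0.5% DMSO). Values come from bidirectional concentration-response fitting versus DMSO.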

[14] = read-out: Glutathione S-Transferase (GSTA2), GSTA2 (gene 2939); experiment: LTEA_HepaRG_GSTA2: Life Technologies and Expression Analysis (LTEA) Assay for Glutathione S-Transferase (GSTA2) using HepaRG (AID 2283497)
In short: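 HepaRG, 48 h dosing, 8-pt half-log CRC from 100 uM, 0.5% DMSO vehicle, n=2; RNA → Fluidigm TaqMan qRT-PCR; GSTA2 vs ACTB/GAPDH/POLR2A; gain/loss fit vs DMSO.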

[15] = read-out: Glutamate-cysteine ligase catalytic (GCLC), GCLC (gene 2729); experiment: LTEA_HepaRG_GCLC: Life Technologies and Expression Analysis (LTEA) Assay for Glutamate-cysteine ligase catalytic (GCLC) using HepaRG (AID 2283498)
In short: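 Read-out is GCLC transcript level by Fluidigm-based TaqMan qRT-PCR, normalized to three housekeeping genes and fitted in both directions relative to 0.5% DMSO. Human HepaRG cells received chemicals for 48 h, up to 100 uM.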

[16] = read-out: growth arrest and DNA damage 45 (GADD45G), GADD45G (gene 10912); experiment: LTEA_HepaRG_GADD45G: Life Technologies and Expression Analysis (LTEA) Assay for growth arrest and DNA damage 45 (GADD45G) using HepaRG (AID 2283499)
In short: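 Concentration-response in HepaRG: 48 h dosing, 0.5% DMSO, highest level 100 uM. GADD45G expression by qRT-PCR, normalised to endogenous controls; bidirectional fit to DMSO.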

[17] = read-out: Glutamate-cysteine ligase regulatory (GCLM), GCLM (gene 2730); experiment: LTEA_HepaRG_GCLM: Life Technologies and Expression Analysis (LTEA) Assay for Glutamate-cysteine ligase regulatory (GCLM) using HepaRG (AID 2283500)
In short: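 Differentiated human HepaRG cells exposed 48 h in serum-free induction medium to 8-point half-log concentrations (top 100 uM, 0.5% DMSO), in duplicate. GCLM mRNA quantified by qRT-PCR, normalized to ACTB, GAPDH, POLR2A; bidirectional fitting versus DMSO.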

[18] = read-out: Glutathione S-transferase M3 (GSTM3), GSTM3 (gene 2947); experiment: LTEA_HepaRG_GSTM3: Life Technologies and Expression Analysis (LTEA) Assay for Glutathione S-transferase M3 (GSTM3) using HepaRG (AID 2283501)
In short: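 Expression of GSTM3 is determined by qRT-PCR in human liver HepaRG cells treated 48 h with an 8-point half-log range from 100 uM in 0.5% DMSO.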

[19] = read-out: Heat shock 70 kDa protein 1 (HSPA1A), gene 3303; experiment: LTEA_HepaRG_HSPA1A: Life Technologies and Expression Analysis (LTEA) Assay for Heat shock 70 kDa protein 1 (HSPA1A) using HepaRG (AID 2283502)
In short: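 Differentiated human HepaRG cells in serum-free induction medium were exposed in duplicate for 48 h to eight concentrations (top 100 uM, half-log steps, 0.5% DMSO). HSPA1A mRNA was quantified by qRT-PCR, normalized to ACTB, GAPDH and POLR2A, and fitted bidirectionally against DMSO.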

[20] = read-out: Hypoxia-inducible factor 1-alpha (Homo sapiens) (UniProt Q16665); experiment: LTEA_HepaRG_HIF1A: Life Technologies and Expression Analysis (LTEA) Assay for Hypoxia-inducible factor 1 (HIF1A) Trancription factor using HepaRG (AID 2283503);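 further: HIF1A transcript by TaqMan qRT-PCR normalized to ACTB GAPDH and POLR2A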
In short: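 HepaRG, 48 h exposure, 8-pt half-log series from 100 uM, 0.5% DMSO vehicle, duplicates. Readout: HIF1A transcript by qRT-PCR (Fluidigm array), housekeeping-normalised. Bidirectional curve fit vs DMSO baseline.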

Measured: outcome

Hypoxia-inducible factor 1-alpha (Homo sapiens), sequence (Q16665 whole entry, looked up): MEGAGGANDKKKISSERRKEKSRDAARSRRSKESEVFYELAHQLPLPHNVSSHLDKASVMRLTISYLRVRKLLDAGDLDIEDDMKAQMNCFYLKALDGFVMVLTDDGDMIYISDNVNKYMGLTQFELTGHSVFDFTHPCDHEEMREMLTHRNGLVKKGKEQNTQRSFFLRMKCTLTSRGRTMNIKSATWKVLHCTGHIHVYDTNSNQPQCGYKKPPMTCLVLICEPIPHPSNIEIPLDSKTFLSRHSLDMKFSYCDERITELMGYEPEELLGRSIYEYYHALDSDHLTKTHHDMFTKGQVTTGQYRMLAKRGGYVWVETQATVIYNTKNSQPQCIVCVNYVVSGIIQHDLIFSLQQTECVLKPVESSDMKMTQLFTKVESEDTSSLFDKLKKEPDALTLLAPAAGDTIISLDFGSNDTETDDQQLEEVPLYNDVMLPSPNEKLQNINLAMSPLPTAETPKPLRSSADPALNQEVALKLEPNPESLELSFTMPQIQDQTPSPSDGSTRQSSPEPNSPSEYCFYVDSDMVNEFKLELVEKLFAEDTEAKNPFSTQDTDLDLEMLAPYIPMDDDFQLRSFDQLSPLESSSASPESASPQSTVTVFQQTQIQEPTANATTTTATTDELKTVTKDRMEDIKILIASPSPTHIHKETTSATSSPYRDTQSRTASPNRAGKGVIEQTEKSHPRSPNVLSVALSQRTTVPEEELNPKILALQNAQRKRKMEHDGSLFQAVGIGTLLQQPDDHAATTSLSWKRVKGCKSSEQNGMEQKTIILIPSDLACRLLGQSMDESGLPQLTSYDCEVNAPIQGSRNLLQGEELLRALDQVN
Cytochrome P450 3A4 (Homo sapiens), sequence (P08684 whole entry, looked up): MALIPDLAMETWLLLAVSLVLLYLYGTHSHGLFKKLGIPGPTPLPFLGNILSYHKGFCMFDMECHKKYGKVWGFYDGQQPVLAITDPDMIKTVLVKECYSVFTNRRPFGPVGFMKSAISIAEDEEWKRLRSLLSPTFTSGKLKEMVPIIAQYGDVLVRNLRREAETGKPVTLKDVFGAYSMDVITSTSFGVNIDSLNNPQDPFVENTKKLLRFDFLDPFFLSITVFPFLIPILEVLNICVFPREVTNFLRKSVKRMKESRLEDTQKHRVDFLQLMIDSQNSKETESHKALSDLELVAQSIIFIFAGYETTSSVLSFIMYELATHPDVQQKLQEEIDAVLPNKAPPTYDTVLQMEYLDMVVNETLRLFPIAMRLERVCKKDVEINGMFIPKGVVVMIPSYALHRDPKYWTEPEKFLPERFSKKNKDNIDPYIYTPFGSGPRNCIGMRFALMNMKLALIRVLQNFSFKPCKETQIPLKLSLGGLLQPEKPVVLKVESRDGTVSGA
Cytochrome P450 3A7 (Homo sapiens), sequence (P24462 whole entry, looked up): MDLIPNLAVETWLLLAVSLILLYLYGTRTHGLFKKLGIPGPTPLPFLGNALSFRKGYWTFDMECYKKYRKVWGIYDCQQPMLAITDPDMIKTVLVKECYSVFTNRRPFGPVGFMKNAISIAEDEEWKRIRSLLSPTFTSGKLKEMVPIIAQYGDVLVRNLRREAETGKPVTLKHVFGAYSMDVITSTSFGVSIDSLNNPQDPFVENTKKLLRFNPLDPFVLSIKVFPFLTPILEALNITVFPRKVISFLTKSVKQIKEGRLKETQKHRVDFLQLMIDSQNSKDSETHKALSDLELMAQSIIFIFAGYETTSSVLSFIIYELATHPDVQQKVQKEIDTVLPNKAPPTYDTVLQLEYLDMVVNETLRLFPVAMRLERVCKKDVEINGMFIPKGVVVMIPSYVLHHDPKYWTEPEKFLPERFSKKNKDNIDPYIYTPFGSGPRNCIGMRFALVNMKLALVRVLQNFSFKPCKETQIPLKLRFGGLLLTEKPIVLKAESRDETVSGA

CS(=O)(=O)OCCCCOS(C)(=O)=O
inactive: all assays above
